# Source: PubChem BioAssay (NCATS)
# Several values for one entry are separate records, joined by “and”; a condition that tells them apart may be missing. Identical values can stand only once. Inconclusive results are not listed. Where a call stands in place of a potency, no number is given. Some structures have more than one record in an assay (separate samples or runs), and their calls can disagree. Activity calls are given as the source filed them. Unless noted, the call rests on the fitted dose curve; in most records, active means well fitted curve in the direction sought with a large enough effect; inconclusive means small, poorly fitted or top-dose-only effect, or another doubt; inactive means no such curve, though single readings can be large; an effect the other way counts as inactive or inconclusive.
# What was measured:
# [1] = Primary qHTS for inhibitors of nuclear receptor binding SET domain protein 2 (NSD2) in an isogenic RCH-ACV NSD2 p.E1099K mutant (9B) (AID 1645876); further: nearly all actives have a fitted effect of over 70% in size; further: potency means the concentration at half of the fitted maximal effect
# [2] = biological target: Catechol O-methyltransferase (Homo sapiens) (UniProt P21964); assay: Confirmatory Screen for Target Class Profiling of Small Molecule Inhibitors of Methyltransferases (AID 1745852; calls by dose curve; further: potency means the concentration at half of the fitted maximal effect); details: MTase-Glo luminescence, SAH detection, recombinant enzyme, stronger effect = lower value; measured here: COMT max response unless noted
# [3] = biological target: Guanidinoacetate N-methyltransferase (Homo sapiens) (UniProt Q14353); assay: as above; details: MTase-Glo luminescence, SAH detection, recombinant enzyme; activity change, negative = inhibition: at 57.3 µM (top of the series)
# [4] = biological target: Nicotinamide N-methyltransferase (Homo sapiens) (UniProt P40261); assay: as above; details: MTase-Glo luminescence, SAH detection, recombinant enzyme, stronger effect = lower value; measured here: NNMT max response unless noted
# [5] = biological target: Phenylethanolamine N-methyltransferase (Homo sapiens) (UniProt P11086); assay: as above; details: MTase-Glo luminescence, SAH detection, recombinant enzyme, stronger effect = lower value; measured here: PNMT max response unless noted
# [6] = biological target: Cytochrome P450 2D6 (Homo sapiens) (UniProt P10635); assay: Cytochrome P450 family 2 subfamily D member 6 (CYP2D6) small molecule antagonists: luciferase biochemical (cell-free) qHTS assay (AID 1645840; active means well fitted curve in the direction sought with a large enough effect in the repeat runs; an effect the other way counts as inactive or inconclusive; further: nearly all actives have a fitted effect of over 55% in size; further: potency means the concentration at half of the fitted maximal effect)
# Outline: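 P450-Glo luminescent screen: recombinant CYP2D6 enzyme–proluciferin substrate mix preincubated with compound 10 min at room temperature, then NADPH regeneration added for 1 h at room temperature. Detection reagent added for 20 min; luciferin light read as relative luminescence units.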
# [7] = biological target: Cytochrome P450 2C9 (Homo sapiens) (UniProt P11712); assay: Cytochrome P450 family 2 subfamily C member 9 (CYP2C9) small molecule antagonists: luciferase biochemical (cell-free) qHTS assay (AID 1645842; active means well fitted curve in the direction sought with a large enough effect in the repeat runs; an effect the other way counts as inactive or inconclusive; further: nearly all actives have a fitted effect of over 55% in size; further: potency means the concentration at half of the fitted maximal effect)
# Outline: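 Luminescence, after 20 min with luciferin detection reagent, reflected CYP2C9 turnover during a 1 h NADPH-driven reaction at 37C. Enzyme-substrate mix contained 0.4% bovine serum albumin and was preincubated with compound 10 min at room temperature.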
# [8] = Primary qHTS for inhibitors of nuclear receptor binding SET domain protein 2 (NSD2) in an RCH-ACV wild type WT cells (2C) (AID 1645877); further: nearly all actives have a fitted effect of over 70% in size; further: potency means the concentration at half of the fitted maximal effect
# [9] = Primary qHTS for small molecule stabilizers of the endoplasmic reticulum resident proteome: Secreted ER Calcium Modulated Protein (SERCaMP) assay (AID 1508630)
# Outline: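 GLuc-SERCaMP-expressing SH-SY5Y cells, pretreated 16 h with compound, are challenged with thapsigargin to empty ER calcium stores; after 4 h, coelenterazine is added directly to the medium and luminescence is imaged.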
# [10] = biological target: Rap guanine nucleotide exchange factor 3 (Homo sapiens) (UniProt O95398); assay: Confirmatory qHTS for antagonist of cAMP-regulated guanine nucleotide exchange factor 3 (EPAC1) (AID 1645880); further: nearly all actives have a fitted effect of over 55% in size; further: potency means the concentration at half of the fitted maximal effect
# Outline: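 Nucleotide exchange uses 100 nM EPAC1, 250 nM RAP1B-BODIPY-GDP and 50 uM GDP, with compounds in a concentration-titration series. After 5 min at room temperature, fluorescence (480 nm ex/540 nm em) is read every 5 min for 30 min. Data are normalized to control ATA and DMSO.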
# [11] = biological target: Rap guanine nucleotide exchange factor 3 (Homo sapiens) (UniProt O95398); assay: Confirmatory qHTS for agonist of cAMP-regulated guanine nucleotide exchange factor 3 (EPAC1) (AID 1645881);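 further: EPAC1 catalysed release of BODIPY-GDP from Rap1B seen as fluorescence loss; nearly all actives have a fitted effect of over 75% in size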
# [12] = biological target: Rap guanine nucleotide exchange factor 4 (Homo sapiens) (UniProt Q8WZA2); assay: Confirmatory qHTS for agonist of cAMP-regulated guanine nucleotide exchange factor 4 (EPAC2) (AID 1645884);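 further: nucleotide exchange releases bodipy-GDP from Rap1 and this lowers its fluorescence; nearly all actives have a fitted effect of over 65% in size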
# [13] = biological target: Rap guanine nucleotide exchange factor 4 (Homo sapiens) (UniProt Q8WZA2); assay: Confirmatory qHTS for antagonist of cAMP-regulated guanine nucleotide exchange factor 4 (EPAC2) (AID 1645885); further: nearly all actives have a fitted effect of over 25% in size; further: potency means the concentration at half of the fitted maximal effect
# [14] = biological target: Papain (Carica papaya) (UniProt P00784); assay: Primary qHTS assay for inhibitors of the protease papain (AID 1645873);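 further: papain turnover of Z-FR-AMC read as the AMC fluorescence gain over 10 min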
# [15] = A High-Content qHTS Against Drug Library for the Identification of Small Molecules that Inhibit DYT1 Early Onset Primary Dystonia-Associated Cell Pathology (AID 1645839; calls by dose curve)
# Outline: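 Flp-In T-REx 293 cells with tetracycline-inducible EGFP-delE hTOR1A (WT EGFP-hTOR1A as reference), 800 cells/well; compound added with tetracycline, 48 h at 37 C. Fixed, permeabilized cells imaged; %pathology (punctate TorsinA) primary, cell count counterscreen.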
# [16] = biological target: N-terminal Xaa-Pro-Lys N-methyltransferase 1 (Homo sapiens) (UniProt Q9BV86); assay: Confirmatory qHTS for Inhibitors of N-terminal methyltransferase 1 (NTMT1): MTaseGlo Assay (AID 1645874);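 further: luminescence from SAH made as NTMT1 methylates SPKRIA peptide using SAM; nearly all actives have a fitted effect of over 65% in size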
# Outline: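 Compounds are incubated with 125 nM NTMT1 and 100 uM SAM for 15 min before the SPKRIA peptide (1 uM) starts a 30 min room-temperature methylation. SAH is measured by coupled luciferase luminescence and curves fitted to a Hill equation.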
# [17] = biological target: Cytochrome P450 3A4 (Homo sapiens) (UniProt P08684); assay: Cytochrome P450 family 3 subfamily A member 4 (CYP3A4) small molecule antagonists: luciferase qHTS assay (AID 1645841; active means well fitted curve in the direction sought with a large enough effect in the repeat runs; an effect the other way counts as inactive or inconclusive; further: nearly all actives have a fitted effect of over 45% in size)
# Outline: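 P450-Glo CYP3A4 enzyme with proluciferin substrate preincubated 10 min with compound at room temperature, then NADPH regeneration 1 h. Luciferin detection reagent added for 20 min; luminescence recorded. Ketoconazole positive control.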
# [18] = biological target: Rap guanine nucleotide exchange factor 3 (Homo sapiens) (UniProt O95398); assay: Counterscreen qHTS for antagonist of cAMP-regulated guanine nucleotide exchange factor 3 (EPAC1) (AID 1645888);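 further: fluorescence loss as bound BODIPY-GDP is released from Rap1B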
# Outline: (§1)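 Rap1B–BODIPY-GDP (250 nM) with 50 uM GDP; compounds pin-transferred to 9.74 nM–152 uM final (activator) or from 7.32 nM upwards (inhibitor). Fluorescence Ex/Em 480/540 nm read at 5 and 30 min, then after adding cAMP or buffer, at room temperature.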
# [19] = biological target: Rap guanine nucleotide exchange factor 3 (Homo sapiens) (UniProt O95398); assay: Counterscreen qHTS for agonist of cAMP-regulated guanine nucleotide exchange factor 3 (EPAC1) (AID 1645889); further: nearly all actives have a fitted effect of over 40% in size
# Outline: as §1
# Rap guanine nucleotide exchange factor 3 (Homo sapiens), sequence (O95398 whole entry, looked up): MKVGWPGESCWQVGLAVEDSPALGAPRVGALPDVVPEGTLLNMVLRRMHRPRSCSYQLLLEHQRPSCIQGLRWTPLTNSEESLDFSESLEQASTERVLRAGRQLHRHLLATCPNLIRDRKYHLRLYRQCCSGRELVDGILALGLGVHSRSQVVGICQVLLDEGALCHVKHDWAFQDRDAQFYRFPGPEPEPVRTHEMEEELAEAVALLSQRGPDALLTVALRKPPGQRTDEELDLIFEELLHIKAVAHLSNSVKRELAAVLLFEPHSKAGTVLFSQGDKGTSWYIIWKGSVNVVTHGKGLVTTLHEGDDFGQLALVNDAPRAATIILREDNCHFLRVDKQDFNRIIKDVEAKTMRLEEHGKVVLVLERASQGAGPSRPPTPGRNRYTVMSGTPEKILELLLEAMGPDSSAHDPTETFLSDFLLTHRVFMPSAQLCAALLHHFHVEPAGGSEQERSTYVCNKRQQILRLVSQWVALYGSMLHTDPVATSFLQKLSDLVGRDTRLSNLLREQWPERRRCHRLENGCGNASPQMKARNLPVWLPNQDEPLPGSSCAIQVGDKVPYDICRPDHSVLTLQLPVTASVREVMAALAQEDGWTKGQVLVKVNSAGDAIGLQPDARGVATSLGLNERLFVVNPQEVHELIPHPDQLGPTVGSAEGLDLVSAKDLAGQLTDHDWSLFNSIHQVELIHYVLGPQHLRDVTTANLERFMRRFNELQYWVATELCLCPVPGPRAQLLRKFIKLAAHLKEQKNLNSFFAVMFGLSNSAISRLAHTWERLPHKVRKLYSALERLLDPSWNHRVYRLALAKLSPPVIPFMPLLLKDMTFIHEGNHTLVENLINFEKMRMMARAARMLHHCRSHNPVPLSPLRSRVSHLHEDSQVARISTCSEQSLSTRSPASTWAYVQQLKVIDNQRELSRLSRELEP
# Phenylethanolamine N-methyltransferase (Homo sapiens), sequence (P11086 whole entry, looked up): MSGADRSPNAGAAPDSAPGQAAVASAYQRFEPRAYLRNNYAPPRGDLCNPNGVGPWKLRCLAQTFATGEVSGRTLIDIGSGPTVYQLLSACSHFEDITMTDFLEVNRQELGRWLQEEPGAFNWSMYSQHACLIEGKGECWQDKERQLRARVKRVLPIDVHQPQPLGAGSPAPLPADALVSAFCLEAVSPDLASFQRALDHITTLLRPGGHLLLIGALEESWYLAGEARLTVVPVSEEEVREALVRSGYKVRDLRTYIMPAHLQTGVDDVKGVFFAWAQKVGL
# Rap guanine nucleotide exchange factor 4 (Homo sapiens), sequence (Q8WZA2 whole entry, looked up): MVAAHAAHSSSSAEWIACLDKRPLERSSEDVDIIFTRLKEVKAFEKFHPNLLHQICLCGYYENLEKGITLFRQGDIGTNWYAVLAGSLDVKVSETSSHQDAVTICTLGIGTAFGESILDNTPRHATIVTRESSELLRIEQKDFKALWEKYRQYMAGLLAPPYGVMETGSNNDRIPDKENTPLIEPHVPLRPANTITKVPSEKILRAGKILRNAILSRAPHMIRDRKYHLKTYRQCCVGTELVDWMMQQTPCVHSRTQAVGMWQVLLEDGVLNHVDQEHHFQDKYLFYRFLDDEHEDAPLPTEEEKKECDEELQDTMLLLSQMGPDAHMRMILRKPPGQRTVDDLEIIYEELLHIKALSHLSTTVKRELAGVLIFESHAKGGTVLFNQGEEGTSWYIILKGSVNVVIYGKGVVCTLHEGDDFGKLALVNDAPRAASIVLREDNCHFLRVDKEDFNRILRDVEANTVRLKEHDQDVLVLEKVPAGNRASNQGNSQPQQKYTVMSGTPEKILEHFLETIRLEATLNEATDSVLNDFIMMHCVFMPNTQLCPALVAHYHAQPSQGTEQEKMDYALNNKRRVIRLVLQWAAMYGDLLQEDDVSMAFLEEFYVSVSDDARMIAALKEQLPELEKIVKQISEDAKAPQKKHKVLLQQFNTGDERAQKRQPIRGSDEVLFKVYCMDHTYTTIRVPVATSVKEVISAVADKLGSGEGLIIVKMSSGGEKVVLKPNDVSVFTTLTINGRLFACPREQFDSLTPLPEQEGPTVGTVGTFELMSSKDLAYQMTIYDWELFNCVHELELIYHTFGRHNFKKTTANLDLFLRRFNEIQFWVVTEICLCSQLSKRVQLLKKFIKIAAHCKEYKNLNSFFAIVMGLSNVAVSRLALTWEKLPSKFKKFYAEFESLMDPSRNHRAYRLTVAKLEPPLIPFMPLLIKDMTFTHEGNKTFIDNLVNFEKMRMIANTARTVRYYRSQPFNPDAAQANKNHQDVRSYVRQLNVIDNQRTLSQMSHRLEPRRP
# Cytochrome P450 2D6 (Homo sapiens), sequence (P10635 whole entry, looked up): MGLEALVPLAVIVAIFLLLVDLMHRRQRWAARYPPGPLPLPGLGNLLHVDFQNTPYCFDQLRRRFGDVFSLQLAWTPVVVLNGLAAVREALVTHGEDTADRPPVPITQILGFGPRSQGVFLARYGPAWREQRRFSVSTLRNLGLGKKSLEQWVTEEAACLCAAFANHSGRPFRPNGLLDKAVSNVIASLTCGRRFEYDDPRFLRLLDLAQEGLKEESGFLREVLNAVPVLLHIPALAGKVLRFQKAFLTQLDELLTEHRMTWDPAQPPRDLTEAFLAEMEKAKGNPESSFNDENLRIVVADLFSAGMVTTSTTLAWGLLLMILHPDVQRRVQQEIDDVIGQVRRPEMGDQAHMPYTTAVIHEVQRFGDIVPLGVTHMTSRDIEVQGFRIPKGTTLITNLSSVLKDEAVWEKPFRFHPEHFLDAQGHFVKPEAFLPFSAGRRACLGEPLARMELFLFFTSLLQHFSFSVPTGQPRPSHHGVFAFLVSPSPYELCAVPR
# Papain (Carica papaya), sequence (P00784 whole entry, looked up): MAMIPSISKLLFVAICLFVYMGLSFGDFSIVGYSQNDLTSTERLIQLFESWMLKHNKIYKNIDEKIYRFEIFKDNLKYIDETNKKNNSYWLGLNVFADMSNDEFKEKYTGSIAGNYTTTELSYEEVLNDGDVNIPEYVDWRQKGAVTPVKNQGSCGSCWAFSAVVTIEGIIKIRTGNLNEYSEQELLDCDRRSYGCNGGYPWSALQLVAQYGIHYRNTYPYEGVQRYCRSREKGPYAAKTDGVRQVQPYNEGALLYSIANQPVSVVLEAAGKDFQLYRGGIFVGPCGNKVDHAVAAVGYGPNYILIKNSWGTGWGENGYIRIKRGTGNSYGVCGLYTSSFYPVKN
# Catechol O-methyltransferase (Homo sapiens), sequence (P21964 whole entry, looked up): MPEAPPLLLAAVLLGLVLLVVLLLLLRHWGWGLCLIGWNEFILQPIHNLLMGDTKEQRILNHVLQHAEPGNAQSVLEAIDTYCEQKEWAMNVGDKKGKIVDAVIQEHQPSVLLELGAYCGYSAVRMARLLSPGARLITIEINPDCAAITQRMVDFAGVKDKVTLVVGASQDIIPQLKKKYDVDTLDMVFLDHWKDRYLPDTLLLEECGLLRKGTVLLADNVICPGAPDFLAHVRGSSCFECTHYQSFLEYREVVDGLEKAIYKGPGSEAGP
# Cytochrome P450 2C9 (Homo sapiens), sequence (P11712 whole entry, looked up): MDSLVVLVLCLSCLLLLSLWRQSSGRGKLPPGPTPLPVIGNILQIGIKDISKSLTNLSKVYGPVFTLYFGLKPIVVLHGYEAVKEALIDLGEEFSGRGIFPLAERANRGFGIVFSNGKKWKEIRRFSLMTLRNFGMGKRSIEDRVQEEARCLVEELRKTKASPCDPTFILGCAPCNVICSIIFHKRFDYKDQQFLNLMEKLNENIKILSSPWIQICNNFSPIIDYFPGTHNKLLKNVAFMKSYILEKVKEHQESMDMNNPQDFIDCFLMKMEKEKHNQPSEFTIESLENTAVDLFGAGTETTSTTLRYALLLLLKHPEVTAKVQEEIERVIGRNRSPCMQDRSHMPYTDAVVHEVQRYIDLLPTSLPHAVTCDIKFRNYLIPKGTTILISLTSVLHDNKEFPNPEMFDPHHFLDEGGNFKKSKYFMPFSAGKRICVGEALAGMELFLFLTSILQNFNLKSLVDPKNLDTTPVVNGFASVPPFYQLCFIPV
# Nicotinamide N-methyltransferase (Homo sapiens), sequence (P40261 whole entry, looked up): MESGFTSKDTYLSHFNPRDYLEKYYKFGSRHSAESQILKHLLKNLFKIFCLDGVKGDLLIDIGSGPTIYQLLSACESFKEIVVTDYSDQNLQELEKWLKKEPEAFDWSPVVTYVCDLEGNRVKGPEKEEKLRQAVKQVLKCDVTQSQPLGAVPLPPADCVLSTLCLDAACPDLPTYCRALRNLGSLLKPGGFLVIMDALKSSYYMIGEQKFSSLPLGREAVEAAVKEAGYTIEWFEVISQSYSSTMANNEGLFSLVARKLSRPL
# N-terminal Xaa-Pro-Lys N-methyltransferase 1 (Homo sapiens), sequence (Q9BV86 whole entry, looked up): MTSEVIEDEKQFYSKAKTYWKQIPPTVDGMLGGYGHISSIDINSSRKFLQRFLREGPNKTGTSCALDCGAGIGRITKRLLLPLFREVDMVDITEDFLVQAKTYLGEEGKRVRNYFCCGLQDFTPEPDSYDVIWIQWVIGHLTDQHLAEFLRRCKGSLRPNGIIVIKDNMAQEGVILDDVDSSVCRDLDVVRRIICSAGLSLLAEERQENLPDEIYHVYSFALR
# Cytochrome P450 3A4 (Homo sapiens), sequence (P08684 whole entry, looked up): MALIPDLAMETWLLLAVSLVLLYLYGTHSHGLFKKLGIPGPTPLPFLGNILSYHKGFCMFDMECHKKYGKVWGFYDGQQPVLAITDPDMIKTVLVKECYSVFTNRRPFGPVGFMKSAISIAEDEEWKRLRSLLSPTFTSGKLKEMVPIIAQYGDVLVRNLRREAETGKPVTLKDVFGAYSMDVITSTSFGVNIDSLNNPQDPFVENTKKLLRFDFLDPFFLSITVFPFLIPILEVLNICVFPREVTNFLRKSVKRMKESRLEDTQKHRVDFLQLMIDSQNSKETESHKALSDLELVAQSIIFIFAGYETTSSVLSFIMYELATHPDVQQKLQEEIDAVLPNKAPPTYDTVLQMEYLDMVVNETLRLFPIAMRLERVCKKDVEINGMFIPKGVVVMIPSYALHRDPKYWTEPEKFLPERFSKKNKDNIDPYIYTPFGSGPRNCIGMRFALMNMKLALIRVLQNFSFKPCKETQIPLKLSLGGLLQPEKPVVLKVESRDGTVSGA
compound,measurement,setting,value
Oc1ccc2ccccc2c1SSc1c(O)ccc2ccccc12,Potency,[1],23.5 µM (active) and 16.4 µM (active)
same,activity,[2],22.1%
same,"activity change, negative = inhibition",[3],-0.328%
same,activity,[4],-8.59%
same,activity,[5],2.32%
CN1CCC(=C2c3ccccc3CCc3sccc32)CC1,Potency,[6],1.1 µM (active)
same,Potency,[7],inactive
same,Potency,[8],23.5 µM (active)
COC(=O)C1=C(C)NC(C)=C(C(=O)OC(C)C)C1c1cccc2nonc12 (stereo not given),Potency,[9],inactive
same,Potency,[10],inactive
same,outcome,[11],inactive
same,outcome,[12],inactive
same,Potency,[13],44.1 µM (active)
CN(C)c1ccc2nc3ccc(=[N+](C)C)cc-3sc2c1,Potency,[9],inactive
same,Potency,[1],1.32 µM (active) and 2.37 µM (active)
same,Potency,[8],1.32 µM (active) and 2.37 µM (active)
CC1(C)C(=O)N(CCN2CCC(C(=O)c3ccc(F)cc3)CC2)c2ccccc21,Potency,[14],inactive
O=C(NCC1CCCCN1)c1cc(OCC(F)(F)F)ccc1OCC(F)(F)F (stereo not given),Potency,[15],inactive
same,Potency,[7],inactive
same,Potency,[1],inactive
same,Potency,[8],inactive
CC(=O)N1CCN(c2ccc(OC[C@H]3CO[C@](Cn4ccnc4)(c4ccc(Cl)cc4Cl)O3)cc2)CC1,Potency,[9],inactive
same,Potency,[14],inactive
same,Potency,[10],inactive
same,outcome,[11],inactive
same,outcome,[12],inactive
same,Potency,[13],49.4 µM (active)
CCC(C)(Oc1ccc(C2(c3ccc(OC(C)(CC)C(=O)O)cc3)CCCCC2)cc1)C(=O)O (stereo not given),Potency,[15],inactive
same,Potency,[7],inactive
same,Potency,[1],inactive
same,Potency,[8],inactive
O=C(O)c1cccc(-c2noc(-c3ccccc3F)n2)c1,Potency,[15],inactive
same,Potency,[7],1.55 µM (active)
same,Potency,[16],inactive
same,Potency,[1],inactive
same,Potency,[8],inactive
CC(C)(S)[C@@H](N)C(=O)O,outcome,[1],inactive [at 4.96 µM]
same,outcome,[8],inactive [at 4.96 µM]
CS(=O)(=O)OCCCCOS(C)(=O)=O,Potency,[15],inactive
same,outcome,[17],inactive
same,Potency,[7],inactive
same,Potency,[1],inactive
same,Potency,[8],inactive
O=C1CCc2ccc(OCCCCN3CCN(c4cccc(Cl)c4Cl)CC3)cc2N1,Potency,[9],inactive
same,Potency,[1],inactive
Clc1ccc(C(Cn2ccnc2)OCc2c(Cl)cccc2Cl)c(Cl)c1 (stereo not given),Potency,[9],inactive
same,Potency,[1],21.1 µM (active) and 18.6 µM (active)
same,Potency,[8],21.1 µM (active) and 18.6 µM (active)
same,Potency,[10],inactive
same,outcome,[11],inactive
same,outcome,[12],inactive
same,Potency,[13],20.5 µM (active) and inactive
same,outcome,[18],inactive
same,activity,[2],-8.16%
same,"activity change, negative = inhibition",[3],-4.74%
same,activity,[4],-55.2%
same,activity,[5],-12.3%
O=C1c2ccccc2-c2n[nH]c3cccc1c23,Potency,[9],inactive
same,Potency,[14],inactive
same,Potency,[1],11.8 µM (active) and 14.6 µM (active)
same,Potency,[8],13.2 µM (active) and 14.6 µM (active)
CCCCCCCCCCCCCCCCCCCCCCO,Potency,[9],inactive
same,Potency,[1],inactive
same,Potency,[8],inactive
COc1cc2c(cc1OC)C1CC(=O)C(CC(C)C)CN1CC2 (stereo not given),Potency,[9],inactive
same,Potency,[1],inactive
same,Potency,[8],inactive
O=c1c(O)c(-c2cc(O)c(O)c(O)c2)oc2cc(O)cc(O)c12,Potency,[9],inactive
same,Potency,[1],18.6 µM (active)
CCC1=C(C)CN(C(=O)NCCc2ccc(S(=O)(=O)NC(=O)NC3CCC(C)CC3)cc2)C1=O (stereo not given),Potency,[9],inactive
same,Potency,[1],inactive
CC(=O)O[C@H]1C(=O)[C@@]2(C)C([C@H](OC(=O)c3ccccc3)[C@]3(O)C[C@H](OC(=O)[C@H](O)[C@@H](NC(=O)c4ccccc4)c4ccccc4)C(C)=C1C3(C)C)[C@]1(OC(C)=O)CO[C@@H]1C[C@@H]2O (stereo not given in full),Potency,[9],inactive
same,Potency,[1],4.5 nM (active) and 5.9 nM (active)
same,Potency,[8],5.1 nM (active) and 5.9 nM (active)
O=C1NC(=O)C(c2ccccc2[N+](=O)[O-])=C1Nc1ccc(O)c(Cl)c1,Potency,[9],inactive
same,Potency,[1],13.2 µM (active)
same,Potency,[8],18.6 µM (active)
O=c1ccc2ccc(O)c(O)c2o1,Potency,[9],inactive
same,activity,[2],197%
same,"activity change, negative = inhibition",[3],2.41%
same,activity,[4],-4.08%
same,activity,[5],2.42%
Cc1ccc(S(=O)(=O)NC(=O)NN2CC3CCCC3C2)cc1 (stereo not given),Potency,[15],inactive
same,Potency,[7],inactive
same,Potency,[1],inactive
same,Potency,[8],inactive
O=Nc1c(-c2c(O)[nH]c3cc(Br)ccc23)[nH]c2ccccc12,Potency,[6],21.3 µM (active)
same,Potency,[14],inactive
same,Potency,[1],1.32 µM (active)
same,Potency,[8],1.32 µM (active)
Nc1nc(N)c(N=O)c(OCC2CCCCC2)n1,Potency,[6],inactive
same,Potency,[7],inactive
same,Potency,[1],7.31 µM (active) and 4.68 µM (active)
same,Potency,[8],6.51 µM (active)
COc1ccccc1N1CCN(CCN(C(=O)C2CCCCC2)c2ccccn2)CC1,Potency,[9],inactive
same,Potency,[14],inactive
same,Potency,[1],inactive
same,Potency,[8],inactive
CCOC(=O)C1=C[C@@H](OC(CC)CC)[C@H](NC(C)=O)[C@@H](N)C1,Potency,[9],inactive
same,Potency,[1],inactive
same,Potency,[8],inactive
CC(C)c1ccc2c(c1)c(SC(C)(C)C)c(CC(C)(C)C(=O)O)n2Cc1ccc(Cl)cc1,Potency,[9],inactive
same,Potency,[14],inactive
same,Potency,[1],inactive
same,Potency,[8],inactive
same,Potency,[10],inactive and 30.1 µM (active) and 35.2 µM (active)
same,outcome,[11],inactive
same,outcome,[12],inactive
same,Potency,[13],inactive and 19 µM (active) and 27.8 µM (active)
same,outcome,[18],inactive
same,outcome,[19],inactive
same,activity,[2],-0.145%
same,Potency,[3],30.6 µM (active)
same,activity,[4],-41.8%
same,activity,[5],-5.81%
